# High-throughput results: PubChem, National Center for Advancing Translational Sciences (NCATS)
# EPAC1 agonist: agonists of human EPAC1; O95398; EPAC1 agonist qHTS, biochemical assay; response scale: 100% = response to 6.5 mM cAMP; Potency, µM (top dose mostly 154 µM), without a hit: at the top dose activation, most hits filed as activators; hit rate 0.073% among 360,000; AID 720707; also: nearly all actives have a fitted effect of over 60% in size
# Target sequence (O95398 whole entry, looked up): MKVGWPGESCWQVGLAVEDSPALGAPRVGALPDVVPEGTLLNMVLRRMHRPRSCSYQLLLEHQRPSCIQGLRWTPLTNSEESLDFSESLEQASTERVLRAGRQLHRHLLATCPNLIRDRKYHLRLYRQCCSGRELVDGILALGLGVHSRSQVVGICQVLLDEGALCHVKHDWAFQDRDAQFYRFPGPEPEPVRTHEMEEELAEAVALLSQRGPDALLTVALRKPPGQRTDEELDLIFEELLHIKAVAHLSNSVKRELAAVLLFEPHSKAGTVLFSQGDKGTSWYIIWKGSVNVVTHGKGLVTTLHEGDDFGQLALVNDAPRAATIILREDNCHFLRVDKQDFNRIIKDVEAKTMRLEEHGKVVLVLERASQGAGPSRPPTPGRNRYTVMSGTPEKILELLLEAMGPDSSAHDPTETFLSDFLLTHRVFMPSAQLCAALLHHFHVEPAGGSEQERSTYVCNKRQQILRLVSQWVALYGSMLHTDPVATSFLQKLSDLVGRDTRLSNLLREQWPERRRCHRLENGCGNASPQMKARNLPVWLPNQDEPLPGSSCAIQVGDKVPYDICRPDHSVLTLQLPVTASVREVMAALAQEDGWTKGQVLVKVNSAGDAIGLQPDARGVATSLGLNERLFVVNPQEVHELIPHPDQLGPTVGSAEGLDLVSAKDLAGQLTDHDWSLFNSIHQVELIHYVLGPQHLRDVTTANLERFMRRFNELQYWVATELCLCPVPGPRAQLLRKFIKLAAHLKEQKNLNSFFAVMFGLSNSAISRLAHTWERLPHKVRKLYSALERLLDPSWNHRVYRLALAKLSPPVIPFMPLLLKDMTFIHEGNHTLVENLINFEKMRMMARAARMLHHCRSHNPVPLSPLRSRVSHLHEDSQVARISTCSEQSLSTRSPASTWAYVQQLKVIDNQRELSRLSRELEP
#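 Compounds were pinned as a concentration titration into mixtures of EPAC1 (100 nM), BODIPY-GDP-loaded Rap1B (250 nM) and GDP (50 uM). After 5 min at room temperature, fluorescence was followed for 30 min; activity was scaled to 6.5 mM cAMP.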
# RGS4 inh: inhibitors of human regulator of G protein signaling 4; Transcreener GDP fluorescence polarization, RGS4-accelerated GTP hydrolysis; Potency, µM (top dose mostly 114 µM), without a hit: top-dose activity change, negative = inhibition, hits mostly inhibitors; hit rate 0.039% among 390,000; also: % is scaled to controls: 0 for no effect and ±100 for the full control effect; nearly all actives have a fitted effect of over 75% in size
#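 MLSMR compounds (23 nl, pin-transferred) preincubated 10 min at room temperature with a 500nM (2x) first reagent, then RGS4 at 900nM (2x) plus Transcreener GDP mix added; fluorescence polarization (620/688 nm) read before and after 90 min at 30 °C.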
# ERG-DNA inh: blocks human ERG Ets domain binding to DNA; fluorescence polarization, His-ERG Ets domain / labelled DNA; Potency, µM (series often up to 76.9 µM), for inactives: at the highest dose FP activity, negative = inhibition, most hits filed as inhibitors; hit rate 0.028% among 370,000; active = well fitted inhibition curve with a large enough effect in the polarisation, with a control signal flat; inconclusive = small, poorly fitted or top-dose-only effect, or effect the other way, or a change in a side signal; inactive = no such curve, though single readings can be large or run the other way; the % refers to the polarisation;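 also: polarization taken with two DNA probes labelled with fluorescein and Texas red; % of control where 0% means no effect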
#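 His-tagged ERG Ets domain (1 uM in the protein solution; 300mM KCl, 50mM Tris-HCl, 1mM EDTA, 1mM DTT, pH 7.5) received compound, then a probe mix of 5 nM fluorescein-DNA and 100nM Texas-615-DNA. Fluorescence polarization was read for both dyes.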
# EPAC2 ag: activates human EPAC2 exchange factor; Q8WZA2; EPAC2 activation, biochemical qHTS; response scale: 100% = 6.5 mM cAMP response; Potency, µM (titrated, usually from 154 µM), for inactives: top-dose activation, most hits filed as activators; hit rate 0.079% among 360,000; AID 720711; also: nearly all actives have a fitted effect of over 50% in size
#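 Compounds were titrated in qHTS against a Rap1B-BODIPY-GDP (250 nM) complex with EPAC2 (100 nM) and GDP (50 uM). BODIPY-GDP release tracked at 480/540 nm over 30 min at room temperature, normalized to 6.5 mM cAMP.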
# EPAC2 antagonist: antagonists of human EPAC2. Q8WZA2. EPAC2 GEF exchange of Rap1B-BODIPY-GDP, fluorescence. Potency, µM (series often up to 114 µM), for the others: top-dose activity, negative = inhibition, actives largely listed as inhibitors. hit rate 0.18% among 360,000. AID 720708; also: % is scaled to controls: 0 for no effect and ±100 for the full control effect; nearly all actives have a fitted effect of over 45% in size
# EPAC1 antag: blocks human EPAC1 exchange factor; EPAC1 GEF assay, Rap1b-BODIPY-GDP exchange fluorescence; AID 720709; Potency, µM (series often up to 115 µM), for the others: at the highest dose activity change, negative = inhibition, hits mostly inhibitors; hit rate 0.14% among 360,000; O95398;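 also: plate controls were vehicle for no effect and positive control for full effect; nearly all actives have a fitted effect of over 50% in size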
# * hit, by the source's call; ? = inconclusive; . = no result shown; ! = repeats disagree; [ ] = remark or other dose. In the library only some 0.4% were active in any assay of this set; here they are far more common. Unless noted, calls follow the shape of the dose curve; as a rule, active = well fitted curve in the direction sought with a large enough effect; inconclusive = small, poorly fitted or top-dose-only effect, or another doubt; inactive = no such curve, though single readings can be large; an effect the other way counts as inactive or inconclusive. Potency is read from the fitted curve at half-maximal effect.
SMILES,EPAC1 agonist,RGS4 inh,ERG-DNA inh,EPAC2 ag,EPAC2 antagonist,EPAC1 antag
O=C1NN(c2ccccc2)C(=O)/C1=C\c1ccc(-c2cc([N+](=O)[O-])ccc2O)o1,-6%,?,12%,-23%,79µM*,-4%
Cc1cc(Oc2ccc(Br)cc2)nc(SCC(=O)c2ccccc2)n1,2%,-52%,-11%,5%,-7%,-3%
O=C(NCCCc1nc2ccccc2n1CCCCOc1ccccc1)C1CCCCC1,.,-11%,.,.,.,.
CC1(C)CCC2=C(O1)c1ccccc1C(=O)C2=O,.,15µM*,.,.,.,.
O=c1cc(-c2ccccc2)oc2cccc(O)c12,-8%,8.4µM*!,-1%,-2%,-4%,3%
COc1ccc(-c2nc3c(=O)n(C)c(=O)nc-3n(C)n2)cc1,.,-8%,.,.,.,.
COc1ccc(C(NC(C)=O)c2cc(Cl)c3cccnc3c2O)cc1 (stereo not given),21%,21%,4%,16%,?,4%
C/C(=N/NS(=O)(=O)c1ccc(Cl)cc1)c1cccc(O)c1,-2%,-4%,2%,-1%,-3%,2%
COc1cc(NC(=O)c2cc3nc(-c4ccccc4)cc(-c4ccccc4)n3n2)cc(OC)c1OC,7%,-38%,4%,18%,-15%,56µM*
Cc1ccc(S(=O)(=O)N2CCN(c3nc(-c4cncn4C)nc4ccccc34)CC2)cc1,.,11%,.,.,.,.
Cc1cccc(C)c1OC(=O)c1ccccc1,-1%,-3%,-3%,7%,50µM*,-8%
CCN(CC)c1ccc2cc(C(=O)Nc3ccccn3)c(=O)oc2c1,13%,4%[11.4 µM],-10%,100µM*,205%,4%
CCOc1ccc(Oc2ccccc2NC(=O)CN2C(=O)NC3(CCCC3)C2=O)cc1,28µM*,-8%,-6%,-5%,-4%,-20%
Oc1ccccc1/C=N/n1c(COc2ccccc2)n[nH]c1=S,1%,-43%,28µM*,4%,-3%,-15%
N#C/C(=C\c1ccc(-c2cc(Cl)ccc2Cl)o1)C(=O)Nc1cccc2ncccc12,.,3µM*,.,.,.,.
COc1ccc(-c2ccc(OC)c(C3C4C=CCC(C)C4C(=O)N3Cc3ccccc3)c2)cc1OC (stereo not given),.,-14%,.,.,.,.
CCCCN1C(=O)CN(C2CCCCCC2)C(=O)C1c1ccc(OC(C)C)c(OC)c1 (stereo not given),.,15%,6%,.,.,.
O=C1NC(=S)S/C1=C/c1ccc(OC(=O)c2ccco2)cc1,4%,-24%,30%,13%,?,-1%
COCC(C)NC(=O)C1=CC(c2ccc3c(c2)OCO3)=NS(=O)(=O)N1C (stereo not given),.,11%,1%,.,.,.
Oc1ccccc1C=NNC(=S)NN=Cc1ccccc1O,9%,-29%,8%,12%,4%,79µM*
COCCCNC(=O)C1CCN(c2nc3ccc(C)cc3[nH]2)CC1,.,9%,-3%,.,.,.
CCc1ccc(S(=O)(=O)c2nnn3c2nc(N2CCOCC2)c2sccc23)cc1,.,9%,0%,.,.,.
Cc1ccc(S(=O)(=O)NN2C(=O)/C(=C\c3ccc(Cl)cc3)SC2=S)cc1,-4%,-38%,19%,-2%,-21%,?
c1ccc(-c2cn3nc(-c4ccccc4)c(-c4ccccc4)nc3n2)cc1,?,-10%,-1%,?,134%,26%
COC(=O)C1=C(C)NC(C)=C(C(=O)OCCSc2ccccc2)C1C (stereo not given),.,38µM*,.,.,.,.
SMILES,EPAC1 agonist,RGS4 inh,ERG-DNA inh,EPAC2 ag,EPAC2 antagonist,EPAC1 antag
Cc1ccc(O)c(-c2n[nH]c3c2C(c2ccccc2F)N(Cc2ccco2)C3=O)c1 (stereo not given),.,21%,6%,.,.,.
Cc1ccc(S(=O)(=O)N2CCN(C(=O)c3cccc(-n4cccc4)c3)CC2)cc1,-5%,-8%,8%,10%,14%,-25%
CCCCn1c(NS(=O)(=O)c2ccccc2)c(S(=O)(=O)c2ccc(C)cc2)c2nc3ccccc3nc21,-1%,-31%,19%,-18%,-9%,50µM*
CCCN(CC(=O)Nc1ccc(F)c(F)c1F)C(=O)C1CC(=O)N(Cc2ccccc2)C1 (stereo not given),-6%,-41%,35µM*,2%,8%,12%
COc1ccc(OC)c(CC(=O)NC(c2ccccc2)c2ccccc2)c1,-3%,10%,3%,10%,4%,-7%
CS(=O)(=O)C1=NSC2=NC(=O)/C(=C\c3cccn3-c3ccc(Cl)cc3)C(=N)N21,9%,-27%,31%,-8%,-17%,35µM*
CN(C)c1ccc(/C=C(/C#N)C(=O)Nc2nc3c(s2)CCN(Cc2ccccc2)C3)cc1,19%,-10%,18%,100µM*,89%,3%
Cc1ccc(S(=O)(=O)/N=C2/NC(=O)/C(=C/c3ccc(Br)o3)S2)cc1,-2%,-28%,.,-12%,-6%,-15%
COc1ccc(Cl)cc1NC(=O)CN1c2ccccc2S(=O)(=O)c2ccccc21,.,-13%,10%,.,.,.
N=C1/C(=C/c2cccs2)C(=O)N=C2SN=C(SCc3ccccc3)N12,5%,-21%,-6%,-2%,0%[57.1 µM],79µM*
COc1cc(OC)c2c(c1O)OC(c1ccccc1)CC2=O (stereo not given),-19%,-8%,1%,6%,-9%,?
O=c1c2ccccc2sn1-c1ccc(Cl)c(S(=O)(=O)N2CCOCC2)c1,.,-163%,.,.,.,.
O=C(O)CC/C(=C\c1ccc(N2CCCC2)c([N+](=O)[O-])c1)c1nc2ccccc2s1,89µM*,-33%,-13%,-5%,19%,45µM*
COc1cc(OC)c(NC(=O)C(c2ccccc2)N2Cc3ccccc3C2=O)cc1Cl (stereo not given),.,3%,-2%,.,.,.
Cc1oc2cc(O)ccc2c(=O)c1-c1nncn1-c1ccccc1,21%,22%,35µM*,12%,5%,3%
COc1cccc(OC)c1OC(=O)/C=C/c1ccc(C)o1,2%,-12%,-1%,14%,56µM*,-13%
COc1ccc(-c2nc3n(c(=O)c2C#N)CCS3)cc1,3%,1%,-8%,13%,-4%,?
CCOc1ccc(C(=O)N/N=C/c2ccc(-c3ccc(S(=O)(=O)Nc4ncccn4)cc3)o2)cc1,4%,-4%,1%,0%,-1%,?
CCOC(=O)c1sc2nc3c(SCC(=O)O)cc(C(=O)c4cc(F)ccc4O)cn3c(=O)c2c1C,89µM*,?,7%,13%,?,8.9µM*
